40 compounds from the supplement of paper PMC8975748 can be followed below.

Where a name gives a salt, the structure may show the parent alone.

The test system of the assay is Saccharomyces cerevisiae BY4741 SeMeCo community. The experiment in a line: z-score of subpopulation abundance vs DMSO median, subpopulation auxotrophic for HLUM; higher = larger share of this subpopulation than in DMSO controls. To be noted: 10 µM; 24 h; SM minimal medium; subpopulation (auxotrophy): HLUM. On the procedure:
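Fluorescent four-plasmid SeMeCo (self-establishing metabolically cooperating S. cerevisiae BY4741 community; plasmids pH-mRuby2, pL-mWasabi, pU-eCFP, pM-TagRFP657) was grown 24 h in minimal SM medium with each Selleck FDA-approved drug at 10 µM in 384-well plates. Cells were fixed and imaged by high-content confocal microscopy. For each auxotrophic subpopulation (and the prototroph), a z-score gives the deviation from the DMSO vehicle-control population median.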
As to `CC(=O)C1C(=O)C=C(C)OC1=O` (stereo not given) [Sodium dehydroacetate], the “z-score of subpopulation abundance” value is 1.61.

For the compound `CN(C)CCC=C1c2ccccc2CCc2ccccc21` [Amitriptyline HCl], the “z-score of subpopulation abundance” value was -0.81.

For `CC(=O)[C@@]1(O)CC[C@H]2[C@@H]3C[C@H](C)C4=CC(=O)CC[C@]4(C)[C@H]3CC[C@@]21C` [Medroxyprogesterone], the “z-score of subpopulation abundance” value was found to be 0.34.

On to `COCCOC(=O)C1=C(C)NC(C)=C(C(=O)OC(C)C)C1c1cccc([N+](=O)[O-])c1` (stereo not given) [Nimodipine], for which the “z-score of subpopulation abundance” value was -0.14.

For `CC[C@H]1OC(=O)[C@H](C)[C@@H](O[C@H]2C[C@@](C)(OC)[C@@H](O)[C@H](C)O2)[C@H](C)[C@@H](O[C@@H]2O[C@H](C)C[C@H](N(C)C)[C@H]2O)[C@](C)(O)C[C@@H](C)CN[C@H](C)[C@@H](O)[C@]1(C)O` [Azathramycin], the “z-score of subpopulation abundance” value is -0.5.

Take `CC[C@H]1OC(=O)[C@H](C)[C@@H](O[C@H]2C[C@@](C)(OC)[C@@H](O)[C@H](C)O2)[C@H](C)[C@@H](O[C@@H]2O[C@H](C)C[C@H](N(C)C)[C@H]2O)[C@](C)(O)C[C@@H](C)CN(C)[C@H](C)[C@@H](O)[C@]1(C)O` [Azithromycin Dihydrate]: the “z-score of subpopulation abundance” value is -0.18.

Consider `COc1ccc2c(c1)c(CC(=O)O)c(C)n2C(=O)c1ccc(Cl)cc1` [Indomethacin], for which the “z-score of subpopulation abundance” value was -0.35.

With `O=C1CN2Cc3c(ccc(Cl)c3Cl)N=C2N1` [Anagrelide HCl], the “z-score of subpopulation abundance” value was found to be 0.12.

Regarding `O=C(O)CCc1nc(-c2ccccc2)c(-c2ccccc2)o1` [Oxaprozin], the “z-score of subpopulation abundance” value is -0.44.

As for `COc1cnc(NS(=O)(=O)c2ccc(N)cc2)nc1` [Sulfameter], the “z-score of subpopulation abundance” value is -0.07.

As to `Oc1c(I)cc(I)c2cccnc12` [Diiodohydroxyquinoline], the “z-score of subpopulation abundance” value was 1.67.

`CCOC(=O)c1ccc(N)cc1` [Benzocaine]: the “z-score of subpopulation abundance” value was -0.38.

Consider `COc1ccnc(C[S+]([O-])c2nc3cc(OC(F)F)ccc3[nH]2)c1OC` (stereo not given) [Pantoprazole], for which the “z-score of subpopulation abundance” value was determined as 0.7.

As to `CCCCOc1ccc(CC(=O)NO)cc1` [Bufexamac], the “z-score of subpopulation abundance” value is -1.25.

Consider `Nc1nc2[nH]cc(CCc3ccc(C(=O)N[C@@H](CCC(=O)O)C(=O)O)cc3)c2c(=O)[nH]1` [Pemetrexed], for which the “z-score of subpopulation abundance” value was -1.01.

Regarding `Cc1cc(/C=C/c2ccc3cc(N(C)C)ccc3[n+]2C)c(C)n1-c1ccccc1` [pyrvinium], the “z-score of subpopulation abundance” value was -0.49.

As for `Cc1cc(C)nc(NS(=O)(=O)c2ccc(N)cc2)n1` [Sulfamethazine Sodium Salt], the “z-score of subpopulation abundance” value turned out to be 0.81.

For the compound `Cc1cc(NS(=O)(=O)c2ccc(N)cc2)no1` [Sulfamethoxazole sodium], the “z-score of subpopulation abundance” value is -0.74.

As to `Nc1nc2c(ncn2COC(CO)CO)c(=O)[nH]1` [Ganciclovir], the “z-score of subpopulation abundance” value is -0.89.

In the case of `CCN(CC)C(=O)C1(c2ccccc2)CC1CN` (stereo not given) [Milnacipran HCl], the “z-score of subpopulation abundance” value is -0.13.

Consider `CCC(=O)Oc1ccc2c(c1)CCC1C2CCC2(C)C(OC(=O)CC)CCC12` (stereo not drawn) [Estradiol dipropionate(17-Beta-Estradiol-3,17-Dipropionate)], for which the “z-score of subpopulation abundance” value was -1.07.

As to `Cc1c(C(N)=O)cc([N+](=O)[O-])cc1[N+](=O)[O-]` [Dinitolmide], the “z-score of subpopulation abundance” value is 0.38.

On to `NC(=N\CCCCCC/N=C(N)/N=C(\N)Nc1ccc(Cl)cc1)/N=C(\N)Nc1ccc(Cl)cc1` [Chlorhexidine diacetate], for which the “z-score of subpopulation abundance” value stood at 2.97.

As to `CN(C)CCC=C1c2ccccc2C(C)(C)c2ccccc21` [Melitracen hydrochloride], the “z-score of subpopulation abundance” value is -0.56.

As for `Nc1ccc(/N=N/c2ccccc2)c(N)n1` [Phenazopyridine HCl], the “z-score of subpopulation abundance” value was -0.54.

For the compound `CCC1=C(C)CN(C(=O)NCCc2ccc(S(=O)(=O)NC(=O)N[C@H]3CC[C@H](C)CC3)cc2)C1=O` [Glimepiride], the “z-score of subpopulation abundance” value was 0.7.

For the compound `CC[C@H]1OC(=O)[C@H](C)[C@@H](O[C@H]2C[C@@](C)(OC)[C@@H](O)[C@H](C)O2)[C@H](C)[C@@H](O[C@@H]2O[C@H](C)C[C@H](N(C)C)[C@H]2O)[C@](C)(O)C[C@@H](C)CN(C)[C@H](C)[C@@H](O)[C@]1(C)O` [Azithromycin], the “z-score of subpopulation abundance” value came to 0.36.

As for `CC(C)(C)C1CCC(CC2=C(O)c3ccccc3C(=O)C2=O)CC1` (stereo not given) [Buparvaquone], the “z-score of subpopulation abundance” value came to 0.04.

`C[C@@H](O)[C@H]1C(=O)N2C(C(=O)O)=C([C@H]3CCCO3)S[C@H]12` [Faropenem Sodium]: the “z-score of subpopulation abundance” value was -0.05.

Consider `C[C@]12CC[C@@H]3c4ccc(O)cc4CC[C@H]3[C@@H]1CC[C@@H]2OC(=O)CCC1CCCC1` [Estradiol Cypionate], for which the “z-score of subpopulation abundance” value amounted to 0.52.

As to `C[C@]12CC[C@@H]3c4ccc(OS(=O)(=O)O)cc4CC[C@H]3[C@@H]1CCC2=O` [Estropipate], the “z-score of subpopulation abundance” value is -0.39.

For `CN1CCN(CCCN2c3ccccc3Sc3ccc(C(F)(F)F)cc32)CC1` [Trifluoperazine 2HCl], the “z-score of subpopulation abundance” value is -0.04.

Take `CCCN(CCC)CCc1cccc2c1CC(=O)N2` [Ropinirole HCl]: the “z-score of subpopulation abundance” value came to 0.64.

Regarding `CCCN1CCCC[C@H]1C(=O)Nc1c(C)cccc1C` [Ropivacaine], the “z-score of subpopulation abundance” value is -0.55.

On to `Nc1ccc(S(=O)(=O)c2ccc(N)cc2)cc1` [Dapson], for which the “z-score of subpopulation abundance” value was found to be 0.06.

With `N#Cc1ccc(Oc2ccc3c(c2)COB3O)cc1` [Crisaborole (AN2728)], the “z-score of subpopulation abundance” value was 5.38.

As for `CCC[C@@H]1C[C@@H](C(=O)N[C@@H]([C@H]2O[C@H](SC)[C@H](O)[C@@H](O)[C@H]2O)[C@@H](C)O)N(C)C1` [Lincomycin Hydrochloride Monohydrate], the “z-score of subpopulation abundance” value came out at 0.63.

On to `OC1(c2ccc(Cl)c(C(F)(F)F)c2)CCN(CCCC(c2ccc(F)cc2)c2ccc(F)cc2)CC1` [Penfluridol], for which the “z-score of subpopulation abundance” value came out at 0.27.

With `CC(N)C12CC3CC(CC(C3)C1)C2` (stereo not given) [Rimantadine], the “z-score of subpopulation abundance” value is -0.32.

Take `Clc1ccc(COC(Cn2ccnc2)c2ccc(Cl)cc2Cl)cc1` (stereo not given) [Econazole nitrate]: the “z-score of subpopulation abundance” value came to 9.87.
